Reference: PubChem BioAssay (NCI)
This is part of a sample that, as a whole, favours compounds with a hit. Of some 83,000 tested, about 20% had one in any assay.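 48-hour exposure, single concentration, 96-well plates; percent growth endpoint where 0 means no net growth. Active: below 10.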 Values without a mark were called inactive. Calls of active or inactive are those of the source.

Columns and labels:
Experiment in all cases: NCI-60 one-dose screen, 48 h (100 = growth as untreated, 0 = no growth, -100 = all killed)
Details in all cases: 10 µM unless noted
NCI-H23 lung = system: NCI-H23 lung
NCI-H226 lung = system: NCI-H226 lung
NCI-H322M lung = system: NCI-H322M lung
HOP-62 NSCLC = system: HOP-62 NSCLC
NCI-H460 lung = system: NCI-H460 lung
NCI-H522 lung = system: NCI-H522 lung
A549/ATCC NSCLC = system: A549/ATCC NSCLC
786-0 renal = system: 786-0 renal
COLO 205 colon = system: COLO 205 colon
DU-145 prostate = system: DU-145 prostate
MALME-3M melanoma = system: MALME-3M melanoma
MDA-MB-231 breast = system: MDA-MB-231 breast
RXF 393 renal = system: RXF 393 renal
SF-268 CNS = system: SF-268 CNS
SF-295 CNS = system: SF-295 CNS
SF-539 CNS = system: SF-539 CNS
UACC-257 melanoma = system: UACC-257 melanoma
M14 melanoma = system: M14 melanoma

| Compound | growth (NCI-H23 lung) | growth (NCI-H226 lung) | growth (NCI-H322M lung) | growth (HOP-62 NSCLC) | growth (NCI-H460 lung) | growth (NCI-H522 lung) | growth (A549/ATCC NSCLC) | growth (786-0 renal) | growth (COLO 205 colon) | growth (DU-145 prostate) | growth (MALME-3M melanoma) | growth (MDA-MB-231 breast) | growth (RXF 393 renal) | growth (SF-268 CNS) | growth (SF-295 CNS) | growth (SF-539 CNS) | growth (UACC-257 melanoma) | growth (M14 melanoma) |
| --- | --- | --- | --- | --- | --- | --- | --- | --- | --- | --- | --- | --- | --- | --- | --- | --- | --- | --- |
| O=S1(=O)NCCN1CCNc1nccc(-c2c(-c3cccc(O)c3)nc3sccn23)n1 | 104% | 105% | 115% | 115% | 107% | 87.2% | 106% | 126% | 42.4% | 106% | 4.99% (active) | 86.8% | 111% | 116% | 93.2% | 109% | 59.7% | 20.8% |
| O=C(CC(=O)C(F)(F)C(F)(F)C(F)(F)F)c1cc2ccccc2o1 | 101% | 99.8% | 106% | 97.5% | 110% | 108% | 96.1% | 98.4% | 114% | 114% | 102% | 100% | 116% | 111% | 99.2% | 94.1% | 100% | 106% |
| CCN(CCC#N)c1ccccc1 | 106% | 100% | 106% | 101% | 107% | 109% | 108% | 99.7% | 132% | 113% | 100% | 89.9% | 122% | 115% | 102% | 96.5% | 119% | 109% |
| CC1=CCC2C1CC=C(C)C(CC[C@H]1[C@@](C)(O)CCC3OC(C)(C)[C@H](OC(=O)c4ccccc4)CC[C@@]31C)C2(C)C (stereo partly specified) | 65.2% | 72.9% | 96.3% | 86% | 97.1% | 67.8% | 78.7% | 70.9% | 112% | 106% | 111% | 88% | 69.8% | 93.6% | 84.7% | 99.1% | 81.3% | 90.1% |
| COc1ccc(/C=C/C(=O)CCC(=O)O)cc1OC | 109% | 102% | 97.4% | 91.4% | 111% | 93.2% | 103% | 95.3% | 106% | 111% | 102% | 119% | 116% | 107% | 104% | 101% | 105% | 101% |
| COc1ccccc1CNCCCN1C(=O)c2ccc3c4c(ccc(c24)C1=O)C(=O)N(CCCOCCCCOCCCN)C3=O | -67.6% (active) | -10.8% (active) | -12.1% (active) | 14% | -65.5% (active) | -77.4% (active) | -33.8% (active) | 14.3% | -95% (active) | -74% (active) | -93.1% (active) | -4.84% (active) | -42.6% (active) | -21.5% (active) | -9.19% (active) | -34.9% (active) | -91.7% (active) | -85.4% (active) |
| COc1ccc(C2NC(=O)c3cc4c(cc3N2)OCO4)cc1 (stereo unspecified) | 8.1% (active) | 5.1% (active) | 50.4% | 27.8% | 5.06% (active) | -48.7% (active) | 18.9% | 37.1% | -22.1% (active) | 7.04% (active) | 58.7% | 31.3% | -2.15% (active) | 39.6% | -14% (active) | 8.24% (active) | 65.8% | -7.7% (active) |
| CC(C)(C)c1ccc(C(=O)Nc2sc3cc(O)ccc3c2C(N)=O)cc1 | 88.3% | 101% | 86.2% | 106% | 51.2% | 64.9% | 82.5% | 70.3% | 57.2% | 69.7% | 94% | 76% | 70.6% | 92.4% | 63.5% | 53.9% | 95.2% | 22.1% |
| COc1ccccc1CNCCCN1C(=O)c2ccc3c4c(ccc(c24)C1=O)C(=O)N(CCCNCCCN)C3=O | -63.4% (active) | 38.7% | 1.95% (active) | 11.6% | -26.5% (active) | -75.6% (active) | 9.81% (active) | 11% | -87.8% (active) | -1.55% (active) | -41.9% (active) | 12.2% | -36.9% (active) | -0.397% (active) | 14.5% | 8.47% (active) | -74.4% (active) | -44.1% (active) |
| COc1cc(C2CC(=O)Nc3c2cnn3C)cc(OC)c1OC (stereo unspecified) | 108% | 104% | 100% | 98.2% | 117% | 101% | 107% | 103% | 110% | 108% | 97.7% | 118% | 124% | 112% | 105% | 103% | 101% | 103% |
| CCCCCCCCCCCCNC(=O)N[C@H](C(=O)N[C@H]1/C=C/CCNC(=O)/C=C/[C@H](C)NC1=O)C(C)C | -42.8% (active) | -87% (active) | 3.54% (active) | -65.1% (active) | 2.24% (active) | -21.7% (active) | 10.5% | -37.7% (active) | -51.3% (active) | 6.45% (active) | -1.82% (active) | -44.7% (active) | -98.8% (active) | -44.9% (active) | -37.4% (active) | -49.4% (active) | 49.9% | -82% (active) |
| COc1cccc(C2C(C#N)=C(N)Oc3cc4c(cc32)OCO4)c1 (stereo unspecified) | 9.81% (active) | -7.07% (active) | 37.6% | 22.7% | 7.64% (active) | 11.5% | 21.4% | 29.9% | -47.1% (active) | 1.58% (active) | 39.8% | 30.2% | 2.45% (active) | 29.9% | 7.47% (active) | 4.53% (active) | 57.4% | 0.938% (active) |
| CC(=O)Nc1ccc(/C=N/N2CCCCCC2)cc1 | 103% | 92% | 101% | 95.2% | 106% | 103% | 94.3% | 90.9% | 110% | 102% | 99.7% | 74.7% | 105% | 99.4% | 94.3% | 83.6% | 114% | 106% |
| CCN(CC)c1ccc(/C=C2/NC(=O)NC2=O)cc1 | 44.6% | 81.5% | 79.1% | 53.4% | 20.6% | 14.5% | 59.1% | 48% | 3.89% (active) | 64.3% | 42% | 57.5% | 50.3% | 57% | 23.6% | 6.57% (active) | 72.9% | 8.99% (active) |
| CNC(=O)c1c(NC(=O)c2cccc(C(F)(F)F)c2)sc2c1CCC(=O)C2 | -1.79% (active) | 1.92% (active) | 15.4% | 13.6% | 10% | -28.3% (active) | 13.6% | 13.3% | -31.7% (active) | 23.9% | -28.9% (active) | -41.2% (active) | -18.9% (active) | 21.7% | -10.4% (active) | -30% (active) | -11% (active) | -10.9% (active) |
| CC(C)(C)c1nn(-c2ccccc2)c2c1C(=O)CSC(c1ccc3c(c1)OCO3)N2 (stereo unspecified) | 99.8% | 104% | 88.8% | 88.6% | 106% | 89.7% | 112% | 88.7% | 113% | 104% | 92% | 98.6% | 114% | 92.5% | 91.4% | 101% | 130% | 91.3% |
| CCCCCCCCOC(=O)C(C)OC(=O)OCCOCCOC(=O)OC(C)C(=O)OCCCCCCCC (stereo unspecified) | 113% | 102% | 92.4% | 105% | 107% | 114% | 102% | 104% | 119% | 104% | 89.3% | 107% | 110% | 103% | 93.6% | 109% | 107% | 96.5% |
